# SKKanGAS inh = blocks kanamycin growth of S. pyogenes SKKanGAS strain. BacTiter-Glo, 6 h. inhibition, % at 7.5 µM. 300,000 tested, 1.3% active;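 active means mean replicate score, as percent of positive control median, at least 50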;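 further: strain carries kanamycin resistance gene driven by streptokinase promoter and grows in 40 µg/ml kanamycin; loss of luminescence reflects streptokinase promoter inhibition or plain growth inhibition; 0% = median of DMSO wells and 100% = positive control at its reference dose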
# ATG4B inhibitor = inhibitors of human ATG4B cysteine protease. AID 504462. ATG4B cleavage of LC3-PLA2, NBD-HPC fluorescence, 1 h. Q9Y4P1. 340,000 tested, 0.51% active. inhibition, % at 8.33 µM; in the data active means inhibition above about 40%
# Target sequence (Q9Y4P1 whole entry, looked up): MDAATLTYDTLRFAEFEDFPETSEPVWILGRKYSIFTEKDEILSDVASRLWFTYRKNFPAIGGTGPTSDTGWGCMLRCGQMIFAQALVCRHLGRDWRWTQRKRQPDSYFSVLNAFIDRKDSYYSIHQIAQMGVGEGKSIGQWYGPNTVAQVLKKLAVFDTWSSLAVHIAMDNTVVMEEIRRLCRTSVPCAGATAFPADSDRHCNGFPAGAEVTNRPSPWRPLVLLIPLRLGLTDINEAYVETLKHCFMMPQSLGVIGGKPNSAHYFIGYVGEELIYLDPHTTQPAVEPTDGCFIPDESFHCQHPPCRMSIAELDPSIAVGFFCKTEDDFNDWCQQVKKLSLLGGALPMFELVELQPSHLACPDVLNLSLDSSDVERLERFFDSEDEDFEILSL
# TIM10 inh = growth inhibitors of TIM10 yeast strain; S. cerevisiae TIM10 strain growth, BacTiter-Glo luminescence, 24 h; inhibition, % at 10 µM; 330,000 tested, 1.4% active; AID 463195;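 active means inhibition of 40% or more at the single tested concentration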;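 further: wild-type TIM10 isogenic control strain grown at permissive 25 °C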
# tim23-1 inh = inhibits growth of tim23-1 mutant yeast. S. cerevisiae tim23-1 growth, BacTiter-Glo luminescence, 24 h. inhibition, % at 20 µM. 330,000 tested, 1.3% active. AID 463212;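 active means growth inhibition of the mutant yeast at or above 50%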;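 further: temperature-sensitive mutant grown at 25 °C; plate controls were DMSO-treated mutant yeast for no effect and medium wells lacking yeast for full effect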
# PfHsp90 yeast 2 = inhibits growth of yeast expressing Plasmodium falciparum Hsp90; S. cerevisiae expressing PfHsp90, BacTiter-Glo ATP, 48 h; yeast lacking PDR1 and PDR3 efflux regulators; inhibition, % at 9.4 µM; 310,000 tested, 0.32% active;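 active means every replicate shows inhibition above about 80%, whatever the replicate mean, limit read from the data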;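 further: 0% = DMSO neutral controls and 100% = 20 µM radicicol positive controls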
# tim10-1 inh = growth inhibitors of tim10-1 mutant yeast | AID 463190 | inhibition, % at 20 µM | S. cerevisiae tim10-1 ts strain growth, BacTiter-Glo, 24 h | 330,000 tested, 2.2% active;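 active means inhibition of at least 40%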;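 further: mutant grown at 25 °C; 0% = DMSO wells with yeast and 100% = wells holding no yeast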
# tim10 confirm = confirmation of TIM10 yeast growth inhibitors; S. cerevisiae tim10 strain growth, BacTiter-Glo luminescence, 24 h; 4,600 tested, 63% active; shares compounds with TIM10 inh; inhibition, % at 10 µM;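 active means inhibition of yeast growth at or above a set limit in either of two replicates at 10 µM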;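 further: this counterscreen used the strain with wild-type TIM10; 0% = yeast with DMSO and 100% = medium wells lacking yeast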
# * = called active by the depositor; nt = not tested or not shown. An excerpt weighted towards active compounds, which were near 4.7% of everything screened.
SMILES,SKKanGAS inh,ATG4B inhibitor,TIM10 inh,tim23-1 inh,PfHsp90 yeast 2,tim10-1 inh,tim10 confirm
CCn1c(-c2cc(-c3ccccc3)sc2N)n[nH]c1=S,-3,-7,45*,41,-4,25,43*
O=C(N/N=C/c1c(O)ccc2ccccc12)c1cccnc1,24,-15,42*,42,-7,13,37*
O=C(Cn1cnc2ccccc2c1=O)c1ccc2c(c1)OCCO2,-1,-5,45*,50,-15,26,34*
CCN1CCCC1CN(Cc1cc2ccc(C)cc2[nH]c1=O)C(=S)Nc1ccc(OC)cc1 (stereo unspecified),-8,6,-9,5,0,-1,nt
COc1ccc(C(=O)NCC(=O)OCC(=O)c2ccc(Cl)cc2)cc1OC,2,-4,2,0,-4,5,nt
COC(=O)COc1ccc2c(-c3cccc([N+](=O)[O-])c3)cc(=O)oc2c1,2,-4,8,-8,-5,-12,nt
Cc1sc2ncnc(SCC(=O)NC(=O)NCc3ccco3)c2c1C,0,-4,50*,-24,-5,-8,0
C/C(=N\N1C(=O)c2ccccc2C1=O)c1cccc([N+](=O)[O-])c1,8,12,10,14,1,20,nt
CCC(C)NC(=O)COc1ccc(OCc2ccccc2)cc1 (stereo unspecified),-13,-10,42*,13,-46,26,34*
O=C1c2ccccc2C(=O)C1c1nccc2ccccc12,-3,-4,49*,21,12,6,47*
CC(Sc1ccc(S(=O)(=O)N2CCN(C)CC2)cn1)C(=O)NC1CCCCC1 (stereo unspecified),nt,-7,-2,10,-23,-3,nt
S=c1[nH]nc(-c2cccc(Cl)c2)n1Cc1ccccc1,-5,6,37,40,-7,32,nt
Cn1c2ccc(Br)cc2c2nnc(SCC(=O)O)nc21,-2,-3,60*,28,-15,31,75*
O=C(NC(=S)Nc1ccc2[nH]c(=O)[nH]c2c1)c1cc(Br)ccc1Cl,-2,-1,-18,-16,7,10,nt
COc1cc(O)c2c(=O)cc(-c3ccccc3)oc2c1,-8,-23,-3,16,-18,-12,nt
Cc1ccc(CSc2nnc(-c3ccncc3)n2N)cc1,4,0,42*,2,nt,-8,8
CC(=O)Nc1ccc(S(=O)(=O)Nc2ccc3[nH]c(=O)[nH]c3c2)cc1,-2,3,1,23,-1,22,nt
CCC(=O)Nc1ccc2c(c1)nc1n2CCSC1,2,2,-2,14,-6,20,nt
Cc1nc(-c2cccc(NC(=O)C3CCCCC3)c2)cs1,0,-7,18,39,-15,15,nt
Cc1ccccc1NC(=S)NC(=O)c1cncc(Br)c1,-6,-9,13,34,-10,31,nt
O=C(Cc1ccccc1)c1ccc(Cl)cc1,16,8,-8,-9,4,5,nt
CCOc1ccccc1Cn1c(=O)sc2ccccc21,-5,-3,-24,2,-4,17,nt
CC1CCCN(CCCNC(=O)C2CC(=O)N(CCc3ccccc3)C2)C1 (stereo unspecified),2,2,0,14,-9,5,nt
Cc1ccc(C2CC2c2n[nH]c(=S)n2-c2ccc(Cl)cc2)cc1 (stereo unspecified),3,3,51*,31,-3,27,42*
COc1cccc(-c2cc(C(=O)N3CCN(C(c4ccccc4)c4ccccc4)CC3)no2)c1,-16,2,57*,30,-20,40,44*
SMILES,SKKanGAS inh,ATG4B inhibitor,TIM10 inh,tim23-1 inh,PfHsp90 yeast 2,tim10-1 inh,tim10 confirm
CCOC(=O)c1c(NC(=O)c2cccs2)sc(C(=O)N2CCOCC2)c1C,9,-1,-11,-5,0,6,nt
COc1ccccc1C(=O)NCCC(=O)Nc1nc2ccccc2[nH]1,-16,-4,-10,-18,4,-10,nt
CCn1cc(Br)c(C(=O)Nc2ccc(Cl)c(Cl)c2)n1,-1,8,62*,24,-57,38,45*
O=C(NCc1ccc(Cl)cc1)c1ccc(Br)o1,-1,-3,68*,13,2,-24,-40
COCCN(CC(=O)NCc1ccc2c(c1)OCO2)C(=O)CCC(=O)Nc1nccs1,6,3,3,-13,-8,0,nt
COc1ccc2nc3oc(C(=O)N4CCCCC4)cc3cc2c1,-13,-18,13,1,24,29,nt
O=C(CN1C(=O)C2CC=CCC2C1=O)NC1CCCCC1 (stereo unspecified),3,-5,0,5,nt,5,nt
COc1ccc(N2CCN(CC(=O)c3ccc(O)c(C)c3O)CC2)cc1,-1,-2,2,18,-3,23,nt
CCOc1ccc(NC(=O)c2ccccc2OCC(=O)c2ccccc2)cc1,40,9,45*,11,3,33,28
O=P(OC1CCCCC1)(OC1CCCCC1)C(O)c1ccc(Cl)cc1Cl (stereo unspecified),12,1,31,30,3,28,nt
CCCN(Cc1ccccc1)C(=S)NC(=O)c1ccccc1[N+](=O)[O-],18,-8,44*,44,-46,32,40*
Cc1cccc(NC(=S)N/N=C/c2ccc([N+](=O)[O-])s2)c1,101*,-19,58*,24,100*,26,34*
O=C(NC1=NCCS1)c1cc(-c2cccc(Br)c2)nc2ccccc12,4,-16,43*,47,-13,36,10
O=C(C1CN(C(=O)c2cc3cc(Cl)ccc3o2)c2ccccc2O1)N1CCCCC1 (stereo unspecified),nt,-3,9,49,nt,16,nt
CC(=O)SC1CC(=O)N(c2c(C)cccc2C)C1=O (stereo unspecified),1,-2,11,23,17,27,nt
CC(C)c1ccc(S(=O)(=O)N2CCN(C(=S)NCc3ccco3)CC2)cc1,5,-6,49*,40,-25,40,-32
Cc1cccc(C(=O)NNC(=O)C23CC4CC(CC(C4)C2)C3)c1O,41,-5,49*,28,0,4,46*
Cn1c(SCc2ccc(C#N)cc2)nnc1-c1cccc(Cl)c1,-14,2,45*,47,5,28,28
O=C(O)Cn1c(=O)c2c3c(sc2n(Cc2ccc(F)cc2)c1=O)CCCC3,5,2,1,10,-2,14,nt

# Assay outcomes deposited in PubChem BioAssay by several laboratories.
